What all share (test): DAPPL (digital affinity profiling via proximity ligation, sequencing); 10 mM Tris-HCl pH 7.5, 50 mM NaCl, 1 mM DTT, 4% glycerol, room temperature, 30 min; GST-TFs on glutathione beads, 16-mer random dsDNA library, 0.1% formaldehyde crosslink after washing; high values mean tight binding
One assay addresses T1, FEV (Homo sapiens, UniProt Q99581 1-238).
T1 sequence: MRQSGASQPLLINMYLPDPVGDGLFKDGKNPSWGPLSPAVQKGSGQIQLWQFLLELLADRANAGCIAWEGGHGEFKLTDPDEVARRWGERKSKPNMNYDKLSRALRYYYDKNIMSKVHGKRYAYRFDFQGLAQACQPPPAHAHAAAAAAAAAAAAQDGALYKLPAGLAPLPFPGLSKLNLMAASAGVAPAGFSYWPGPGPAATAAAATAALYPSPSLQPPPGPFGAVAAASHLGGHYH
Conditions: protein: recombinant; tags: N-terminal GST; dsDNA, one strand shown. Put shortly:
(§1)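 Binding signal is given per hexamer as its read frequency for a factor divided by its frequency in the tag-only sample. GST-fused human transcription factors were expressed in yeast, captured on glutathione beads, barcoded with DNA and pooled with that sample, then incubated with 200 nmole of a 16-mer random double-stranded DNA library in Tris/NaCl/DTT/glycerol buffer for 30 min at room temperature. The pools were then washed, crosslinked, proximity-ligated, amplified by PCR and sequenced on an Illumina NextSeq500.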

In another assay the target is ETV5 (Homo sapiens, UniProt P41161 1-510). The note with it: protein: recombinant; tags: N-terminal GST; dsDNA, one strand shown. Put shortly: as §1
Sequence of ETV5 (P41161 whole entry): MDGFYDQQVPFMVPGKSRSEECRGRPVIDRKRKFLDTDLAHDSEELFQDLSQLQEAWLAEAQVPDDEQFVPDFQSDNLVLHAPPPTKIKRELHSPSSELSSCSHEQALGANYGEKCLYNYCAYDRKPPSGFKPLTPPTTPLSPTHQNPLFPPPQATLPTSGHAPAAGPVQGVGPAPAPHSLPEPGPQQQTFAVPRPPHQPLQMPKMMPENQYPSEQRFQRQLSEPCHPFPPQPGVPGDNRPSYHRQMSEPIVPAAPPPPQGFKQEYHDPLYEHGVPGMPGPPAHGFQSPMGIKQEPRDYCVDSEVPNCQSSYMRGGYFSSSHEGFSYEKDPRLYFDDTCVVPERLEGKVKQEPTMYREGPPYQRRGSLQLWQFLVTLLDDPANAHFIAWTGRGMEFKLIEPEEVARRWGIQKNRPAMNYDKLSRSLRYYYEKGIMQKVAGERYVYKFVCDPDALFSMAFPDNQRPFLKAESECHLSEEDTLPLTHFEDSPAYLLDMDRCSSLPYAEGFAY
In the next assay the target is HSF1 (Homo sapiens, UniProt Q00613 1-529). The note with it: protein: recombinant; tags: N-terminal GST; chain copies: 3; dsDNA, one strand shown. Summed up:
as §1

In another assay the target is T2, SPIC (Homo sapiens, UniProt Q8N5J4 1-248).
T2 sequence: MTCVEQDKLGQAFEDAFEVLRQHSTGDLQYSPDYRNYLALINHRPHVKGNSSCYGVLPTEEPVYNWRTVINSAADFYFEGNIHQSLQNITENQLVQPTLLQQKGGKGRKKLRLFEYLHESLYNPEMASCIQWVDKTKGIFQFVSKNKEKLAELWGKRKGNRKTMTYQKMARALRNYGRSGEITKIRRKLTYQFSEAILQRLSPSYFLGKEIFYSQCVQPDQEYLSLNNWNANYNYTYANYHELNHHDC
The note with it: protein: recombinant; tags: N-terminal GST; dsDNA, one strand shown. Put shortly:
as §1

The target in another assay is ELF4 (Homo sapiens, UniProt Q99607 1-663). The note with it: protein: recombinant; tags: N-terminal GST; dsDNA, one strand shown. Put shortly: as §1
Sequence of ELF4 (Q99607 whole entry): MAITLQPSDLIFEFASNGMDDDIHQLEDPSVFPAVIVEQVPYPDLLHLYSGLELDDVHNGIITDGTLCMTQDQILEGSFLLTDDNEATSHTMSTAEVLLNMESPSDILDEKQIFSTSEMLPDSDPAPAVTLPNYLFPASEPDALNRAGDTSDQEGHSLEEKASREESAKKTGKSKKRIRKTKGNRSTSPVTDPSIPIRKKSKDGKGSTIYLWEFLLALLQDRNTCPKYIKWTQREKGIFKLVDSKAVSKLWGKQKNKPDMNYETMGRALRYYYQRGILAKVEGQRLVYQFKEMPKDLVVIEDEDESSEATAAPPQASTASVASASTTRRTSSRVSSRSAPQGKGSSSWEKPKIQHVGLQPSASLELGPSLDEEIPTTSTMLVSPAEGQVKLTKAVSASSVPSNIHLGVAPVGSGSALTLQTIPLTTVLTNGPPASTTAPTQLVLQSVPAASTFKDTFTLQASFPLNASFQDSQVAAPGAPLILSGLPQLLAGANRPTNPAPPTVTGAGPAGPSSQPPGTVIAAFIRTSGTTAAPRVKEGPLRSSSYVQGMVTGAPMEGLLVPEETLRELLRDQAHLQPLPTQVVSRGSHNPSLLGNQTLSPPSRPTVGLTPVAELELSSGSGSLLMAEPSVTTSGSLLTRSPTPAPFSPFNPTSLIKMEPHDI
The target in the next assay is T3, ELK4 (Homo sapiens, UniProt P28324-2 1-405).
T3 sequence: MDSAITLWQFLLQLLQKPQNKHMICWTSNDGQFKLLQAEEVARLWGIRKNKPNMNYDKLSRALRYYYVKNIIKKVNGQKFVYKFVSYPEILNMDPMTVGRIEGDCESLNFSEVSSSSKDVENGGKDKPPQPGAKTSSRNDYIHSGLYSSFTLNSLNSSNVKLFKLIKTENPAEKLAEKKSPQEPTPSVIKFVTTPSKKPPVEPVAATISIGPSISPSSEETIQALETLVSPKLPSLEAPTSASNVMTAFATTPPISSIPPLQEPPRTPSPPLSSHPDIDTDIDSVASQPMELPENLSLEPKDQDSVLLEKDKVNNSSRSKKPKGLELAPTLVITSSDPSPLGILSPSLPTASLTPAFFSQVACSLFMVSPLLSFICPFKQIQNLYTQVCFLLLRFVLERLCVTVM
Conditions: protein: recombinant; tags: N-terminal GST; dsDNA, one strand shown. Put shortly:
as §1

The target of a further assay is T4, ETV2 (Homo sapiens, UniProt O00321 1-342).
T4 sequence: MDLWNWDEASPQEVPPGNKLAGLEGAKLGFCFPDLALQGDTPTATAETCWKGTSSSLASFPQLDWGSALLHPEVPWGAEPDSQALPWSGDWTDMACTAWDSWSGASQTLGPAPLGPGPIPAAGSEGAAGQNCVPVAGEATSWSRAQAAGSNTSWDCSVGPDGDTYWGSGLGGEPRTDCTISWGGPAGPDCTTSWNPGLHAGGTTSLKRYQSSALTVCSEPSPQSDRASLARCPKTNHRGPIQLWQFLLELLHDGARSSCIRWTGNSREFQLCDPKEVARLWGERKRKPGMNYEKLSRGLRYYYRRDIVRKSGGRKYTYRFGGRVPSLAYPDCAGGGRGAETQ
Conditions: protein: recombinant; tags: N-terminal GST; dsDNA, one strand shown. Summed up: as §1

The next assay concerns the target T5, ELF3 (Homo sapiens, UniProt P78545 1-371).
T5 sequence: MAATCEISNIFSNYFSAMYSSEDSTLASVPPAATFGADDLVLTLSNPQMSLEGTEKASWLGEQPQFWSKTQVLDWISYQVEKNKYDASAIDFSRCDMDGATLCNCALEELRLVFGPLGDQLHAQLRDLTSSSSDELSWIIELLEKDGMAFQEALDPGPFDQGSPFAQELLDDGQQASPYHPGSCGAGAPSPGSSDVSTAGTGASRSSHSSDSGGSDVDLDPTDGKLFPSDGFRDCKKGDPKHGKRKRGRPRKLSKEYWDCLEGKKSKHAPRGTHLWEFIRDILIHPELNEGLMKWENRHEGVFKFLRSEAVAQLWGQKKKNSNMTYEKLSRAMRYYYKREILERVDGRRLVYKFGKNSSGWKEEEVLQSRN
Conditions: protein: recombinant; tags: N-terminal GST; dsDNA, one strand shown. Summed up: as §1

In a further assay the target is CRX (Homo sapiens, UniProt O43186 1-299). Conditions: protein: recombinant; tags: N-terminal GST; dsDNA, one strand shown. Summed up:
as §1

In a further assay the target is ETV1 (Homo sapiens, UniProt P50549 1-477). Conditions: protein: recombinant; tags: N-terminal GST; dsDNA, one strand shown. Summed up:
as §1

Another assay has as its target T6, ERF (Homo sapiens, UniProt P50548 1-548).
T6 sequence: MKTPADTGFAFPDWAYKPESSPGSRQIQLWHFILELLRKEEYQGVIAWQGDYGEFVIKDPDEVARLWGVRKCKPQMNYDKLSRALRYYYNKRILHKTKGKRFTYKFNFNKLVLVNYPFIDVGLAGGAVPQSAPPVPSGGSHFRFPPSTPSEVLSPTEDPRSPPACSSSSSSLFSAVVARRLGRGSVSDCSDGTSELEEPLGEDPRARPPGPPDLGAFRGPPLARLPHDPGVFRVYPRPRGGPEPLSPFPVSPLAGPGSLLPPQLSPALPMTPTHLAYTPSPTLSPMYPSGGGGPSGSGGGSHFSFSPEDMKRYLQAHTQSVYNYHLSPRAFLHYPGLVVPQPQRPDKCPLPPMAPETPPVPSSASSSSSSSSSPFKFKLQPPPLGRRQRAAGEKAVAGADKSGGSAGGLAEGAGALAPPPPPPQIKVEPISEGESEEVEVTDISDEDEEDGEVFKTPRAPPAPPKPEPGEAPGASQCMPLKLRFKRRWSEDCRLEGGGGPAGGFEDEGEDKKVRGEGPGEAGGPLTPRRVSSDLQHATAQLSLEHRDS
Conditions: protein: recombinant; tags: N-terminal GST; dsDNA, one strand shown. Put shortly: as §1

The next assay deals with T7, ETV3L (Homo sapiens, UniProt Q6ZN32 1-361).
T7 sequence: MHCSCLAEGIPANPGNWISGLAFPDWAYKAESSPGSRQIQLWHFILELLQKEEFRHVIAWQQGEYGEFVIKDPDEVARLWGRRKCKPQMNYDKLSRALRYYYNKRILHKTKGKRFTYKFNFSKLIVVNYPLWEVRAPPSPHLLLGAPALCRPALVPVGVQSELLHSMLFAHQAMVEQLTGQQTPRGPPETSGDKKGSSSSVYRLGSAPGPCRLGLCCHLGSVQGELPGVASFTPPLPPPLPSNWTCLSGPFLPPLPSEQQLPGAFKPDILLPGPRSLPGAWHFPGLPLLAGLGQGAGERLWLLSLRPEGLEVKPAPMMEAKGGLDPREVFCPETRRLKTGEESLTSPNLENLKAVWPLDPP
Conditions: protein: recombinant; tags: N-terminal GST; dsDNA, one strand shown. Put shortly:
as §1

The next assay has as its target T8, ETS2 (Homo sapiens, UniProt P15036 1-469).
T8 sequence: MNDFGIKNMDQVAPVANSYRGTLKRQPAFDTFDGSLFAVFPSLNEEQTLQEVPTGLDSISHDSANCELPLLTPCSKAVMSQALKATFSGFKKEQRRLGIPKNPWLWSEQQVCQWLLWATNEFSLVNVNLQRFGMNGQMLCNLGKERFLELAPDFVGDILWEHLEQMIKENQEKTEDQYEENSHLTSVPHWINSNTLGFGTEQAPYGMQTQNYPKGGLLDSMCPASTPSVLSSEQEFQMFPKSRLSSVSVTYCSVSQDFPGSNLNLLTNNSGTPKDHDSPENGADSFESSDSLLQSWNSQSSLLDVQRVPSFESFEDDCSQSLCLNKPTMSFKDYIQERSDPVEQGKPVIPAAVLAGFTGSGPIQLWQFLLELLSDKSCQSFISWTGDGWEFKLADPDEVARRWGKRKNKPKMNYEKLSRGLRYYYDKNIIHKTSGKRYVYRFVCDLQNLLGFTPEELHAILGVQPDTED
The note with it: protein: recombinant; tags: N-terminal GST; dsDNA, one strand shown. Summed up: as §1

Another assay has as its target T9, SPDEF (Homo sapiens, UniProt O95238 1-335).
T9 sequence: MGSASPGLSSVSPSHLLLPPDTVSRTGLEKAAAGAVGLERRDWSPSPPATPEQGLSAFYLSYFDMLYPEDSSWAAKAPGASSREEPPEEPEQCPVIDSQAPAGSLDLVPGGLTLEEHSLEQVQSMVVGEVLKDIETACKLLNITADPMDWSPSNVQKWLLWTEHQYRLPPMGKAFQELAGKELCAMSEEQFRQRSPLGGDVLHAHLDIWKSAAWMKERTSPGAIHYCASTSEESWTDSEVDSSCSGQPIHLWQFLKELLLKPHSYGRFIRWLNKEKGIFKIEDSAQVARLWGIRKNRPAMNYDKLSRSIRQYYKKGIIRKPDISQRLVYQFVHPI
The note with it: protein: recombinant; tags: N-terminal GST; dsDNA, one strand shown. Summed up: as §1

The target of the next assay is T10, ETV7 (Homo sapiens, UniProt Q9Y603 1-341).
T10 sequence: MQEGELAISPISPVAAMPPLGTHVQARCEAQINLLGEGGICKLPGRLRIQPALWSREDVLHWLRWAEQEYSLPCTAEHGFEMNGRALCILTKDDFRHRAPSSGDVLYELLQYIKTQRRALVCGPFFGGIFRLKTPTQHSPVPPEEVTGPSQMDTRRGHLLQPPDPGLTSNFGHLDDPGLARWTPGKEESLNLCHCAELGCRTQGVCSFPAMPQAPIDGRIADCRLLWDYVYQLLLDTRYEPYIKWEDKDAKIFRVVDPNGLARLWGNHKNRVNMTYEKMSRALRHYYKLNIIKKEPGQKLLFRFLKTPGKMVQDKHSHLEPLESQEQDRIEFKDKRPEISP
Conditions: protein: recombinant; tags: N-terminal GST; dsDNA, one strand shown. Put shortly:
as §1

For another assay, the target named is T11, ELF5 (Homo sapiens, UniProt Q9UKW6-2 1-255).
T11 sequence: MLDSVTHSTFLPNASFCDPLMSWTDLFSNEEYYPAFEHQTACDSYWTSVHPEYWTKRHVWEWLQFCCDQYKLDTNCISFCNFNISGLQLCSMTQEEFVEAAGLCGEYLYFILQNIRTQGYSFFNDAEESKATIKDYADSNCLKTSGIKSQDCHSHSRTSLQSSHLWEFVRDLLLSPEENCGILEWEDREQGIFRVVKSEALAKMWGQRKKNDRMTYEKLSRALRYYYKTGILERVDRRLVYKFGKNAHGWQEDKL
The note with it: protein: recombinant; tags: N-terminal GST; dsDNA, one strand shown. Put shortly: as §1

Another assay addresses T12, ETV3 (Homo sapiens, UniProt P41162-2 1-143).
T12 sequence: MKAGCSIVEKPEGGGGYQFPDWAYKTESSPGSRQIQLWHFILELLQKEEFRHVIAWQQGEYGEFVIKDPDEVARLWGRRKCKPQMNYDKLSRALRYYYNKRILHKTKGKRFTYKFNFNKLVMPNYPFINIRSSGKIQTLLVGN
Conditions: protein: recombinant; tags: N-terminal GST; dsDNA, one strand shown. Put shortly:
as §1

The target in a further assay is ETV6 (Homo sapiens, UniProt P41212 1-452). Conditions: protein: recombinant; tags: N-terminal GST; dsDNA, one strand shown. Summed up:
as §1

Sequence of HSF1 (Q00613 whole entry): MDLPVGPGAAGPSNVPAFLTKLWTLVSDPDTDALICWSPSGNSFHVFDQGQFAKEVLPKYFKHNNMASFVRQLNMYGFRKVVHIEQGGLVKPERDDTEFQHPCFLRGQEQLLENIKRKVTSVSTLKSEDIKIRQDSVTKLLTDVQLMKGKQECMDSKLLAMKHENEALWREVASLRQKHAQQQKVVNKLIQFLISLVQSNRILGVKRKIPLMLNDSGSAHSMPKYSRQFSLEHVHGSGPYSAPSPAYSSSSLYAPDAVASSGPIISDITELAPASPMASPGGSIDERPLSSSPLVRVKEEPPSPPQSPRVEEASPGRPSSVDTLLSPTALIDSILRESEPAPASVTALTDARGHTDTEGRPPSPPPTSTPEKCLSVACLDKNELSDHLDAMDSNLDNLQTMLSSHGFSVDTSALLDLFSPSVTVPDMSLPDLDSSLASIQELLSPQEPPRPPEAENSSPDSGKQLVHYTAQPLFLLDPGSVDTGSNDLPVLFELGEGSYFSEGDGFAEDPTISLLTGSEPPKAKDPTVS
Sequence of CRX (O43186 whole entry): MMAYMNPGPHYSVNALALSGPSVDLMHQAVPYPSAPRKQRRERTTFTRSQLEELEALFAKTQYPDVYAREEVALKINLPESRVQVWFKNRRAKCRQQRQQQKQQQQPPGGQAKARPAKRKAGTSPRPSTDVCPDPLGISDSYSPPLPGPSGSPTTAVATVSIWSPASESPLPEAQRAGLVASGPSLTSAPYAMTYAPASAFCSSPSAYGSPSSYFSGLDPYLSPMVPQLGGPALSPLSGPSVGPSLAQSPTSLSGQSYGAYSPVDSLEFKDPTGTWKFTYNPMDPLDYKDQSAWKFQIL
Sequence of ETV1 (P50549 whole entry): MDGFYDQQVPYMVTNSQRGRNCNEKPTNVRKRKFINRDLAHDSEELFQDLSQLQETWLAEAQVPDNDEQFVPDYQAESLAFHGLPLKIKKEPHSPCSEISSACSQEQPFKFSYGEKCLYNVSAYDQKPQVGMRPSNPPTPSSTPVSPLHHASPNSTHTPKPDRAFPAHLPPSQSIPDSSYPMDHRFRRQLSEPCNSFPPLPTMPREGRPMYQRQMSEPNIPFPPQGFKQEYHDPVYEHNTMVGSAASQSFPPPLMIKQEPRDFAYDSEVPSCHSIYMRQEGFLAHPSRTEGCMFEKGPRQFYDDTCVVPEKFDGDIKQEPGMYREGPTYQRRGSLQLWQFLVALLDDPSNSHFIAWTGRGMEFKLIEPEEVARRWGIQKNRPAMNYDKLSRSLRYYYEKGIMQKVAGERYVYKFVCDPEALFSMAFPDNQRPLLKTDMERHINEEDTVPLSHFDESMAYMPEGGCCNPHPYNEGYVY
Sequence of ETV6 (P41212 whole entry): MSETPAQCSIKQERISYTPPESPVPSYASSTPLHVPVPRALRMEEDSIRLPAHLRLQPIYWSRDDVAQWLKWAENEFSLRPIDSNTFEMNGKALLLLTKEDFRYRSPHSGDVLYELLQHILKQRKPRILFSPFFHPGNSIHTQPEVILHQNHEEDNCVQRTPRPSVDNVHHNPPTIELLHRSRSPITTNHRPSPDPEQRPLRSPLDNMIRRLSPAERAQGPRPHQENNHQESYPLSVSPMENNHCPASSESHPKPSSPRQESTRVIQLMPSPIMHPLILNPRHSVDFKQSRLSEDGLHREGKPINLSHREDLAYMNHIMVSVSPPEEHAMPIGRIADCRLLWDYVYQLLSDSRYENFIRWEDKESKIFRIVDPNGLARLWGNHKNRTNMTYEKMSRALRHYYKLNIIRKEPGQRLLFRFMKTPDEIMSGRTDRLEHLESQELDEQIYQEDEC

GTTTCG: the binding signal in the assay with FEV is 1.27 fold enrichment (6-mer frequency, TF over GST control); with ETV5, 1.28 fold enrichment (6-mer frequency, TF over GST control); with HSF1 it was 1.44 fold enrichment (6-mer frequency, TF over GST control); with SPIC it was 1.24 fold enrichment (6-mer frequency, TF over GST control); with ELF4, 1.33 fold enrichment (6-mer frequency, TF over GST control); with ELK4, 1.34 fold enrichment (6-mer frequency, TF over GST control). The binding signal in the assay with ETV2 was 1.24 fold enrichment (6-mer frequency, TF over GST control); with ELF3, 1.09 fold enrichment (6-mer frequency, TF over GST control); with CRX it was 1.09 fold enrichment (6-mer frequency, TF over GST control); with ETV1, 1.27 fold enrichment (6-mer frequency, TF over GST control); in the assay with ERF, 1.38 fold enrichment (6-mer frequency, TF over GST control); with ETV3L it was 1.33 fold enrichment (6-mer frequency, TF over GST control). Further, the binding signal with ETS2 is 1.15 fold enrichment (6-mer frequency, TF over GST control); with SPDEF, 1.27 fold enrichment (6-mer frequency, TF over GST control); in the assay with ETV7, 1.27 fold enrichment (6-mer frequency, TF over GST control); with ELF5 it was 1.12 fold enrichment (6-mer frequency, TF over GST control); with ETV3, 1.32 fold enrichment (6-mer frequency, TF over GST control); in the assay with ETV6, 1.23 fold enrichment (6-mer frequency, TF over GST control).

The values are drawn from article PMC7862700, “An all-to-all approach to the identification of sequence-specific readers for epigenetic DNA modifications on cytosine”.
